Screening data deposited in PubChem BioAssay by The Scripps Research Institute Molecular Screening Center.
MITF inh: MITF inhibitors, primary screen, biochemical, AlphaScreen, human. AlphaScreen MITF homodimerization, bead proximity signal. inhibition, % at 2.6 µM. 650,000 tested, 0.91% active. AID 1259374, 2018; in the data active means inhibition above about 50%;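 further: 0% = vehicle wells with protein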
Target sequence (O75030 whole entry, looked up): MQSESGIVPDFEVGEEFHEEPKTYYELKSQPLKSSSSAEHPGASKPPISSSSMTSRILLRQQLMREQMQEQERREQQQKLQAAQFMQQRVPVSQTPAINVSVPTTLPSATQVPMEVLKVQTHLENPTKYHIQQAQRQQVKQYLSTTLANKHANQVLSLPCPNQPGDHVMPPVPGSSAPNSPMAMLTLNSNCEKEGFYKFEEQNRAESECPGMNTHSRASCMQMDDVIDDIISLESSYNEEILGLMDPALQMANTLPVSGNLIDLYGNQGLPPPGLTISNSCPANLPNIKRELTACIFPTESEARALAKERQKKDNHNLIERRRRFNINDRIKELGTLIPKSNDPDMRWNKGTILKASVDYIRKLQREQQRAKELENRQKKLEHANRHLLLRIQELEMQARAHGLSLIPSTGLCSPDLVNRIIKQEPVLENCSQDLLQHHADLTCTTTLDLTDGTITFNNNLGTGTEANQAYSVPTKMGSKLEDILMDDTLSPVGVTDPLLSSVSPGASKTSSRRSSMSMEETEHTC
FBW7 act: FBW7 E3 ligase activators, primary screen, biochemical, AlphaScreen, human; AlphaScreen FBW7–phospho-cyclin E peptide binding, activator screen; normalized activity (activation), % at 26.1 µM; 650,000 tested, 0.13% active; AID 1259310, 2017; in the data active means normalized activity above about 1.9%;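 further: purified mutant Fbw7 with reduced substrate affinity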
TEAD-YAP block: TEAD-YAP interaction inhibition, primary screen, TEAD-YAP interaction inhibitor project, luminescence, HEK-TIYL cells; TEAD-Gal4/YAP UAS-luciferase luminescence; inhibition, % at 9.12 µM; 640,000 tested, 1.4% active; AID 1259422, 2018; in the data active means inhibition above about 32%;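 further: 0% = median of test compound wells and 100% = reference inhibitor wells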
GPR151 ag: activators of human GPR151, primary screen, cell-based, PathHunter beta-arrestin, luminescence | PathHunter beta-arrestin GPR151 cells | activation, % at 11.2 µM | 650,000 tested, 1% active; in the data active means activation above about 4.9%;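 further: 0% = median of compound wells and 100% = cells with positive control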
The depositor's hits bear a star. A selection: hits, their analogues and other compounds. The true share with any hit is near 3.4%.

SMILES | MITF inh | FBW7 act | TEAD-YAP block | GPR151 ag
Oc1ccc(CCNc2nc(Nc3nccc4ccccc34)nc3c2ncn3C2CCCCC2)cc1 | 16.0 | 0.2 | 21.6 | -1.3
CN(C)C=Nc1ccc2nc3c(=O)n(Cc4ccccc4)c(=O)[nH]c3nc2c1 | 5.8 | 0.1 | 1.2 | 0.7
CCOC(=O)N1CCN(C(c2ccccn2)c2c(C)[nH]c3ccccc23)CC1 (configuration not stated) | 6.8 | -0.1 | 3.6 | -0.5
CCOc1ccc(NC2=CC(=O)CCC2)cc1 | -3.9 | -0.1 | -1.3 | 1.0
CC(C)(C)C1CCc2c(sc3nc(CCC(=O)N4CCN(c5ccc(F)cc5)CC4)[nH]c(=O)c23)C1 (configuration not stated) | -4.2 | 0.6 | 51.6* | -1.4
CCOC(=O)c1sc(NC(=O)c2cc([N+](=O)[O-])ccc2Sc2nnnn2C)cc1C | 13.2 | 0.2 | 8.3 | 0.1
COc1cc(Nc2ccnc(N3CCN(c4ccccn4)CC3)n2)cc(OC)c1OC | 11.1 | -0.1 | 35.8* | 0.0
COc1cc(C(=O)Nc2ccccc2N2CCN(C(C)=O)CC2)cc(OC)c1OC | -6.0 | 0.0 | 15.1 | -1.5
CC(C)CCN1C(=O)c2cccc3c(N)ccc(c23)C1=O | 4.8 | 2.1* | -62.5 | 0.3
Cc1cc(/C=C(\C#N)C(=O)OCC(=O)NCc2cccs2)c(C)n1CC(C)C | 8.7 | -0.2 | 49.1* | -2.1
Cc1ccc(C(=O)/C=C/Nc2cccc(O)c2)cc1 | -1.9 | -0.2 | 92.4* | -0.2
COc1ccc(CCNC(=O)c2cnc(Nc3ccc(N4CCOCC4)cc3)s2)cc1 | -1.4 | 0.2 | -12.8 | 2.6
Cc1ccc(C(=O)Nc2ccc(OCC(=O)O)cc2)cc1 | 7.8 | -0.1 | 37.0* | 0.0
COc1ccc(NC(=O)Nc2ccc3c(c2)CCC(=O)N3CCC(C)C)cc1 | 6.4 | 0.0 | 17.5 | -1.5
Cc1noc(C)c1S(=O)(=O)N1CC=C(c2ccccc2)CC1 | 10.9 | 0.5 | -0.8 | 0.0
C=CCn1c(=S)[nH]c2cc(C(=O)Nc3ccccc3F)ccc2c1=O | -3.9 | 0.1 | -25.4 | -1.5
COc1cc(C=O)ccc1OCc1nnnn1-c1ccccc1 | 16.7 | 2.0* | 11.1 | -0.6
CCOC(=O)c1ccc(-n2c(C)cn3c4c(=O)n(C)c(=O)n(C)c4nc23)cc1 | -6.0 | -0.2 | -1.1 | 1.1
Cc1cc(C(=O)N/N=C2\CCCC(=O)C2)c2ccccc2n1 | -6.7 | 0.0 | 39.8* | -0.3
COc1cccc(C2(O)CSC3=C(C#N)C(c4cccc(F)c4)CC(=O)N32)c1 (configuration not stated) | -23.4 | -0.6 | 48.1* | 0.0
COc1ccc(/C=C/C(=O)c2ccc(S(=O)(=O)NCc3cccnc3)cc2)cc1 | 19.0 | -0.1 | 35.0* | 0.0
COC(OC)(C(=O)c1ccccc1)c1ccccc1 | 4.0 | 0.0 | 7.0 | -0.8
CCOC(=O)c1c(NC(=O)C2C3C=CC(C3)C2C(=O)O)sc2c1CCC2 (configuration not stated) | 1.3 | 0.0 | 18.8 | -0.7
O=C(COc1ccc2c(c1)C(=O)CC2)Nc1ccc2c(c1)Cc1ccccc1-2 | -8.1 | 0.2 | 1.1 | -0.7
CC1=C(C(=O)OC2CCCCCC2)C(c2ccccc2[N+](=O)[O-])CC(=O)N1 (configuration not stated) | 8.9 | 0.1 | -1.5 | -0.1
SMILES | MITF inh | FBW7 act | TEAD-YAP block | GPR151 ag
O=C(Nc1ccc(N2CCCCC2)cc1)c1ccccc1F | 8.2 | -0.5 | 69.6* | -6.9
NC(=S)N1N=CCC1(O)C(F)(F)F (configuration not stated) | 35.7 | -0.1 | 53.1* | -0.8
COC(=O)CSC1=C(C#N)C(c2ccc(Cl)cc2)CC(=O)N1 (configuration not stated) | 4.9 | -0.1 | -8.7 | -0.9
O=S(=O)(NCc1ccc2c(c1)OCO2)c1ccc(Cc2ccc(S(=O)(=O)NCc3ccc4c(c3)OCO4)cc2)cc1 | 12.5 | 0.2 | 37.6* | 1.7
NC(=O)Nc1ccc(C(=O)OCC(=O)NC2CCCCC2)cc1 | 6.1 | 0.4 | 33.6* | -0.7
Cc1cccc(-n2cc(-c3ccccc3)c3c(NCc4ccccc4Cl)ncnc32)c1 | 2.4 | -0.1 | 7.0 | 0.2
O=c1[nH]c(-c2cc(O)c(O)c(O)c2)nc2sc3c(c12)CCCC3 | -1.0 | 0.2 | 59.9* | 0.0
CCc1cccc(C)c1NC(=O)CCC(=O)O | -1.8 | 0.0 | -3.2 | -1.3
CCOC(=O)C1CCCN(Cc2cc(Cl)c3cccnc3c2O)C1 (configuration not stated) | 35.6 | -0.5 | 15.5 | 0.3
Cc1cc(NCc2cccc(C(F)(F)F)c2)nc(Nc2ccc(N3CCOCC3)cc2)n1 | 8.9 | -0.4 | 47.5* | -0.3
O=C(NNC(=O)c1nn(-c2ccc(Cl)cc2)cc1O)c1ccccc1F | 28.1 | -0.4 | 15.5 | 0.6
NS(=O)(=O)c1cc(Cl)c(Cl)cc1Cl | 9.8 | -0.1 | 11.6 | -1.2
Cc1csc(NC(=O)CSc2ccc(-c3ccco3)nn2)n1 | -6.6 | -0.4 | -11.2 | 0.8
Cc1cc(C)n(-c2cc(N/N=C/c3ccccc3O)ncn2)n1 | 10.0 | -0.5 | 58.9* | 0.4
CCc1ccc(CNC(=O)Cc2ccc(NC(=O)C3=C(C)OCCS3)cc2)cc1 | 3.5 | 0.0 | 35.3* | 1.4
CCOc1cc(CN2CCN(Cc3ccccc3OC)CC2)ccc1OC | 28.8 | 0.0 | 3.3 | 2.5
Cn1cc(S(=O)(=O)N2CCOCC2)cc1C(=O)NC1CCCc2ccccc21 (configuration not stated) | 12.6 | -0.1 | 6.9 | -0.1
O=C1CCC(C(=O)OC(C(=O)Nc2ccc(Cl)c(C(F)(F)F)c2)c2ccccc2)N1 (configuration not stated) | 0.8 | 0.0 | -2.3 | -2.2
COc1ccc(/C=N\NC(=O)CCC2C(=O)NN=C2C)c(OC)c1OC (configuration not stated) | 13.8 | 0.3 | 5.6 | 1.9
COc1cccc(-c2cnc3ccc(NC4CCOCC4)nn23)c1 | -2.8 | 0.3 | 56.8* | -0.6
CCOc1ccc(C2Nc3ccccc3C(=O)N2c2ccc3ccccc3c2)cc1 (configuration not stated) | 1.3 | -0.1 | 73.6* | -7.2
CCc1ccccc1NC(=O)CCCN1C(=S)NC(C)(C)CC1C (configuration not stated) | -2.7 | -0.2 | 5.5 | -0.3
CC[N+](CC)=c1ccc2nc3c(cc(N)c4ccccc43)oc-2c1 | 6.9 | 0.5 | 33.1* | -1.7
Cc1ccc(OC(C)C(=O)Nc2ccc(C(N)=O)cc2)cc1 (configuration not stated) | -15.4 | -0.1 | -5.1 | -1.4
O=C(Nc1ccc(Br)cn1)c1cc(Br)ccc1Cl | 18.4 | 0.8 | 43.0* | -0.7
SMILES | MITF inh | FBW7 act | TEAD-YAP block | GPR151 ag
c1cc(Nc2nc3ncnc(Nc4ccc(N5CCOCC5)cc4)c3[nH]2)ccn1 | 14.8 | -0.3 | 43.3* | -2.1
CN1CCN(c2ncn(-c3ccc(Nc4nccc(-c5cc(C#N)cc(N6CCCC(O)C6)c5)n4)cc3)n2)CC1 (configuration not stated) | -11.2 | 0.0 | 62.2* | 0.9
CCOC(=O)c1c(CSc2ccc(C)cc2)n(C)c2ccc(O)cc12 | 13.4 | 0.2 | -7.2 | 0.7
COc1cccc(/C=N\Nc2ncc(F)c(N3CCOCC3)n2)c1O | 85.6* | -0.6 | 40.6* | 0.6
C=CCN1C(=O)C2(c3ccccc31)c1c(oc3ccccc3c1=O)C(=O)N2CCCOC (configuration not stated) | -0.3 | 0.0 | -9.0 | -1.1
NC(CSC1CCCCO1)C(=O)O (configuration not stated) | -8.2 | -0.1 | -14.6 | 1.5
